ANO1 activ = TMEM16A chloride channel activators or potentiators, primary screen, cell-based, HTS; Anoctamin-1 (Mus musculus), Q8BHY3; AID 623877, 2012; HEK293 TMEM16A/YFP-H148Q/I152L, iodide quench fluorescence; hits give low values; actives 0.3% (n = 340,000); B-score at 10 µM;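 active means fluorescence-ratio B-score plate-corrected deviation score at least 3 library SD below zero, with starting fluorescence score within 5 deviations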;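 further: channel opened by trigger with iodide after compound preincubation; score built on the fluorescence ratio of max minus min over baseline; more negative score means more quench and so TMEM16A activation or potentiation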
TMEM16A inh = TMEM16A chloride channel inhibitors, primary screen, cell-based, HTS; Anoctamin-1 (Mus musculus), Q8BHY3; HEK293 TMEM16A/YFP iodide influx fluorescence, ionomycin; normalized B-score (activity score, 25-100; higher = stronger inhibition) at 10 µM; actives 1.2% (n = 310,000); AID 588511, 2011;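 active means ratio plate-corrected score three or more library SD toward inhibition, starting fluorescence score within five deviations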;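 further: score derived from kinetic fluorescence span divided by baseline fluorescence per well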
CHT allo act = CHT positive allosteric modulators, primary screen, cell-based, membrane potential dye, choline EC20. CHT-expressing cells; hits give high values; LV-AA mutant CHT in HEK293 cells. B-score at 10 µM. actives 0.49% (n = 310,000);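 active means initial fluorescence not abnormally high and integrated response B-score, plate-corrected, over 3 SD above library mean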
HDAC3 inh = HDAC3 deacetylase inhibitors, primary screen, biochemical, fluorescence, cell-free homogeneous; Histone deacetylase 3 (Homo sapiens), O15379; recombinant HDAC3, fluorogenic peptide/trypsin coupled; inhibition, % at 8.3 µM; actives 0.15% (n = 320,000); AID 2718, 2010; in the data active means inhibition above about 26%, passing the limit was not always enough; inconclusive means no clear call, values can overlap the other calls
Target sequence (O15379 whole entry, looked up): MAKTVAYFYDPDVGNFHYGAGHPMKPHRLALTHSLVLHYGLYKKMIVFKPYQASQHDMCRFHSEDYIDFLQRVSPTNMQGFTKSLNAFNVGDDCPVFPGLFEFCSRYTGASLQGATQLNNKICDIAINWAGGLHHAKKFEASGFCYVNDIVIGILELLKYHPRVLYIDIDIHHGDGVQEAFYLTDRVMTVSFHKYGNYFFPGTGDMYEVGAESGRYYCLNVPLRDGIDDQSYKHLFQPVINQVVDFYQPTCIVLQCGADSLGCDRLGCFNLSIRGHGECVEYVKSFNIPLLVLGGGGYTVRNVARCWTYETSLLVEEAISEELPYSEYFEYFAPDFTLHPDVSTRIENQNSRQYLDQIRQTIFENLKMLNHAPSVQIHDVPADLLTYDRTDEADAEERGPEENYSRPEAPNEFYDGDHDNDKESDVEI
PHOSPHO1 block = PubChem AID 1565; Phosphoethanolamine/phosphocholine phosphatase (Homo sapiens), Q8TCT1; recombinant PHOSPHO1, absorbance phosphatase assay; inhibition, % at 13.3 µM; actives 1.1% (n = 290,000); in the data active means inhibition above about 60%
Target sequence (Q8TCT1 whole entry, looked up): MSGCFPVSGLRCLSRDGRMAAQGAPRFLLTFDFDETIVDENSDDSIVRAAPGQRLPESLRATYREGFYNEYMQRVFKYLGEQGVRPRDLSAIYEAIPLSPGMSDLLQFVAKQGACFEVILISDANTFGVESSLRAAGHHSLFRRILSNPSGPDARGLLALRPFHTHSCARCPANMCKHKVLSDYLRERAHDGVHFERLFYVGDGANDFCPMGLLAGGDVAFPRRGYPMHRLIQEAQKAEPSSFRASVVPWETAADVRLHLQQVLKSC
CHT block = inhibitors of human choline transporter CHT; actives 0.86% (n = 310,000); CHT-expressing cells, membrane potential dye, choline response; hits give low values; B-score at 10 µM; AID 488975, 2010; High affinity choline transporter 1 (Homo sapiens), Q9GZV3;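 active means B-score over 3 SD under the library average, and starting fluorescence ratio not unusually high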;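 further: choline stimulus applied at its EC90 after an EC20 pre-addition; B-score computed on integrated fluorescence ratio after choline addition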
TMEM16A reconf = TMEM16A chloride channel inhibitors, confirmation, cell-based, re-confirmation. shares compounds with TMEM16A inh. HEK293 TMEM16A/YFP-H148Q, iodide quench fluorescence; ionomycin added to raise cell calcium. inhibition, % at 10 µM. actives 39% (n = 2,300);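 active means mean duplicate percent inhibition, scaled so buffer wells are 0 and the reference blocker 100, over three buffer SD above buffer mean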
HEK293 Ca mobil = calcium mobilization in TMEM16A/YFP HEK293 cells, confirmation, counter-screen for TMEM16A inhibitor project | Fluo4 calcium mobilization | actives 2% (n = 2,300) | shares compounds with TMEM16A inh | calcium response (% of ionomycin), % at 10 µM;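 active means duplicate-averaged calcium signal over 20% of the ionomycin maximum, relative to buffer baseline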;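 further: each well's signal is peak minus trough fluorescence divided by its pre-addition baseline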
YFP-HEK293 quench = iodide YFP quench changes in parental YFP-HEK293, counter-screen for TMEM16A inhibitor project, cell-based | AID 652233, 2013 | ionomycin | YFP ratio F(max-min)/F0 at 10 µM | 2,300 tested, under 10 active | shares compounds with TMEM16A inh;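 active means yellow fluorescent protein signal ratio exceeding the buffer control mean by over 5 SD of those controls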;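 further: ratio is mean of duplicate wells from kinetic YFP trace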
ClC-1 rat inh = ClC-1 chloride channel inhibition, selectivity assay for TMEM16A inhibitor project, cell-based, voltage-dependent ClC-1 | shares compounds with TMEM16A inh | CHO ClC-1-YFP, iodide influx fluorescence quench; iodide control reads 0, buffer control 100 | ratio percent, % at 10 µM | 2,300 tested, under 10 active | AID 652236, 2013;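 active means duplicate-mean ratio percent above the mean of iodide-only control wells, which defines zero, plus 5 of their SD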;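 further: higher percent means stronger block of ClC-1 iodide influx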
Of the large screens only hits and unclear results are named; the others gave an inactive call (follow-up assays come after a bar, where shown). Only some compounds are listed: those with a hit (about 3.2% of all), similar ones and a draw of the others.

COc1ccc([N+](=O)[O-])cc1NC(=S)Nc1ccccc1	none
CN1/C(=C\C(=O)Nc2ccc(Cl)cc2)C(C)(C)c2ccccc21	TMEM16A inh 25 | TMEM16A reconf inactive | HEK293 Ca mobil inactive | YFP-HEK293 quench inactive | ClC-1 rat inh inactive
OC[C@H]1O[C@@H](n2cnc3c(NC4CCCC4)nc(Cl)nc32)[C@H](O)[C@@H]1O	none (no result: PHOSPHO1 block)
CN(c1ccccc1)S(=O)(=O)c1ccc(NC(=O)c2nc(S(C)(=O)=O)ncc2Cl)cc1	ANO1 activ -5.46, TMEM16A inh 25 | TMEM16A reconf 18.5% | HEK293 Ca mobil inactive | YFP-HEK293 quench inactive | ClC-1 rat inh inactive
CCOC(=O)c1cc(CC)sc1NC(=O)CC1Sc2ccc(C(F)(F)F)cc2NC1=O (centres undefined)	none
O=C(Nc1c(C(=O)N2CCC(N3CCCCC3)CC2)oc2ccccc12)c1c(F)cccc1F	none
O=c1c2ccccc2nnn1Cc1ccc2ccccc2c1	none
COc1cc(NC(=S)NCC2CCCO2)c(OC)cc1Cl (centres undefined)	none (no result: HDAC3 inh)
CC(=O)N1CCN(CC(O)Cn2c3ccccc3c3ccccc32)CC1 (centres undefined)	none
CCC(C)C(NC(=O)C1CCC(C)CC1)C(=O)Nc1cc(OC)ccc1OC (centres undefined)	TMEM16A inh 25 | TMEM16A reconf inactive | HEK293 Ca mobil inactive | YFP-HEK293 quench inactive | ClC-1 rat inh inactive
N=c1c2c(n(Cc3ccccc3)c3c1CCC3)CCC2	none
c1coc(CNc2ncnc3c2oc2ccccc23)c1	TMEM16A inh 100, HDAC3 inh inconclusive | TMEM16A reconf inactive | HEK293 Ca mobil inactive | YFP-HEK293 quench inactive | ClC-1 rat inh inactive
CC(Oc1ccc(Br)cc1)c1nc2c3ccccc3nc(=S)n2[nH]1 (centres undefined)	TMEM16A inh 25 | TMEM16A reconf 33% | HEK293 Ca mobil inactive | YFP-HEK293 quench inactive | ClC-1 rat inh inactive
COc1ccc([N+](=O)[O-])cc1NC(=O)c1ccccc1SC	none
CCCCn1nc2cc(C(=O)NCCc3ccc(C)cc3)ccc2c1OCC	none
Cc1ccc(CN(C)C(=O)CC2C(=O)NCCN2CC2CCCCC2)cc1 (centres undefined)	none
Clc1ccc(Cn2cnc3ccccc32)cc1	TMEM16A inh 100 | TMEM16A reconf 23% | HEK293 Ca mobil inactive | YFP-HEK293 quench inactive | ClC-1 rat inh inactive
CCN(C1CCCCC1)S(=O)(=O)c1ccc(OC)c(C)c1	TMEM16A inh 100 | TMEM16A reconf inactive | HEK293 Ca mobil inactive | YFP-HEK293 quench inactive | ClC-1 rat inh inactive
Cc1cc(N)ccc1NC(=O)c1ccccc1	TMEM16A inh 100 | TMEM16A reconf inactive | HEK293 Ca mobil inactive | YFP-HEK293 quench inactive | ClC-1 rat inh inactive
Cc1cc(C)nc(N2N=C(C(C)(C)C)CC2=O)n1	none | TMEM16A reconf inactive | HEK293 Ca mobil inactive | YFP-HEK293 quench inactive | ClC-1 rat inh inactive
Oc1ccccc1-c1cc(C(F)(F)C(F)F)[nH]n1	TMEM16A inh 100 | TMEM16A reconf inactive | HEK293 Ca mobil inactive | YFP-HEK293 quench inactive | ClC-1 rat inh inactive
CSCc1cc(N(C)c2ccccc2)nc(-c2ccccn2)n1	none
COc1ccc(NC(=O)N2CCCC2)cc1OC	TMEM16A inh 25 | TMEM16A reconf inactive | HEK293 Ca mobil inactive | YFP-HEK293 quench inactive | ClC-1 rat inh inactive
CS(=O)(=O)N(CC(=O)Nc1ccc(Br)cc1F)C1CCCCC1	none
COc1ccc(CC(=O)OCC(=O)NC2CCCCC2)cc1	none (no result: TMEM16A inh, CHT allo act, PHOSPHO1 block, CHT block)
Cc1ccc([C@@H]2CC=C(C(=O)O)[C@H](c3ccc(Cl)cc3)N2S(=O)(=O)c2ccc(C)cc2)cc1	TMEM16A inh 25 (no result: PHOSPHO1 block) | TMEM16A reconf 16.5% | HEK293 Ca mobil inactive | YFP-HEK293 quench inactive | ClC-1 rat inh inactive
CCOC(=O)N1CCc2c(sc(NC(C)=O)c2C(N)=O)C1	none (no result: PHOSPHO1 block) | TMEM16A reconf inactive | HEK293 Ca mobil inactive | YFP-HEK293 quench inactive | ClC-1 rat inh inactive
O=C(Nc1ccn(-c2ccccc2)n1)c1ccccc1Br	none
CC(OC(=O)CCOc1ccccc1)C(=O)Nc1ccc(Cl)cn1 (centres undefined)	none
COC(=O)CSc1nc(NCc2ccccc2)nc(N(C)C)n1	none
CCc1cc(C(=O)COc2ccc(F)cc2)c(O)cc1O	TMEM16A inh 100 | TMEM16A reconf 20.5% | HEK293 Ca mobil inactive | YFP-HEK293 quench inactive | ClC-1 rat inh inactive
Clc1ccc(CSc2nccn2Cc2ccccc2)cc1	TMEM16A inh 100 | TMEM16A reconf 44% | HEK293 Ca mobil inactive | YFP-HEK293 quench inactive | ClC-1 rat inh inactive
COc1ccc(OCC(O)CN2CCC(CN3C(=O)c4cccc5cccc(c45)C3=O)CC2)cc1 (centres undefined)	none (no result: PHOSPHO1 block)
CCOC(=O)c1c(NC(=O)CSc2nnc(Cc3ccccc3)o2)sc(C)c1C	TMEM16A inh 100 | TMEM16A reconf inactive | HEK293 Ca mobil inactive | YFP-HEK293 quench inactive | ClC-1 rat inh inactive
Cc1cccc(N2CCN(C(=O)c3oc4ccc(Br)cc4c3C)CC2)c1C	none (no result: TMEM16A inh, CHT allo act, PHOSPHO1 block, CHT block)
Cc1ccc(S(=O)(=O)NCC(c2ccco2)S(=O)(=O)c2ccccc2)cc1 (centres undefined)	TMEM16A inh 25 (no result: PHOSPHO1 block) | TMEM16A reconf inactive | HEK293 Ca mobil inactive | YFP-HEK293 quench inactive | ClC-1 rat inh inactive
Nc1c(C(=O)N/N=C/c2cccnc2)oc2nc(-c3ccccc3)cc(-c3ccco3)c12	none | TMEM16A reconf inactive | HEK293 Ca mobil inactive | YFP-HEK293 quench inactive | ClC-1 rat inh inactive
COc1ccc(NC(=O)c2cc(-c3cc(C)cc(C)c3O)n[nH]2)cc1Cl	TMEM16A inh 100 | TMEM16A reconf inactive | HEK293 Ca mobil inactive | YFP-HEK293 quench inactive | ClC-1 rat inh inactive

High-throughput results: PubChem, several laboratories
